Bioassay records from PubChem BioAssay.
In the library only some 2.9% were active in any assay of this set; here they are far more common.
SNCA viab count: cell viability loss counter-screen | HEK-293-SNCA-luc viability, GF-AFC fluorescence, 24 h | Potency, µM (highest dose often 57.1 µM), inactives show top-dose activity change, negative = cytotoxicity, actives largely listed as cytotoxic | hit rate 0.12% among 150,000 | AID 1671193;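 also: potency is read from the fitted curve at half-maximal effect; 0% = DMSO-treated cells and -100% = medium-only wells without cells; nearly all actives have a fitted effect of over 30% in size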
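HEK-293-SNCA-luc cells (1500/well) plated 24 h, then exposed 24 h to a dilution series; GF-AFC added 30 min at 37C, fluorescence 405/540 nm; normalised to medium-only and DMSO wells, Hill fit.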
KDM5B inh: inhibitors of human KDM5B histone demethylase. KDM5B demethylase, FDH-coupled NADH fluorescence (FDH is formaldehyde dehydrogenase). Potency, µM (doses to about 57.7 µM), most hits filed as inhibitors. hit rate 2.6% among 220,000. AID 1347165; also: potency is read from the fitted curve at half-maximal effect; 0% is about no effect; nearly all actives have a fitted effect of over 70% in size
Target sequence (Q9UGL1 whole entry, looked up): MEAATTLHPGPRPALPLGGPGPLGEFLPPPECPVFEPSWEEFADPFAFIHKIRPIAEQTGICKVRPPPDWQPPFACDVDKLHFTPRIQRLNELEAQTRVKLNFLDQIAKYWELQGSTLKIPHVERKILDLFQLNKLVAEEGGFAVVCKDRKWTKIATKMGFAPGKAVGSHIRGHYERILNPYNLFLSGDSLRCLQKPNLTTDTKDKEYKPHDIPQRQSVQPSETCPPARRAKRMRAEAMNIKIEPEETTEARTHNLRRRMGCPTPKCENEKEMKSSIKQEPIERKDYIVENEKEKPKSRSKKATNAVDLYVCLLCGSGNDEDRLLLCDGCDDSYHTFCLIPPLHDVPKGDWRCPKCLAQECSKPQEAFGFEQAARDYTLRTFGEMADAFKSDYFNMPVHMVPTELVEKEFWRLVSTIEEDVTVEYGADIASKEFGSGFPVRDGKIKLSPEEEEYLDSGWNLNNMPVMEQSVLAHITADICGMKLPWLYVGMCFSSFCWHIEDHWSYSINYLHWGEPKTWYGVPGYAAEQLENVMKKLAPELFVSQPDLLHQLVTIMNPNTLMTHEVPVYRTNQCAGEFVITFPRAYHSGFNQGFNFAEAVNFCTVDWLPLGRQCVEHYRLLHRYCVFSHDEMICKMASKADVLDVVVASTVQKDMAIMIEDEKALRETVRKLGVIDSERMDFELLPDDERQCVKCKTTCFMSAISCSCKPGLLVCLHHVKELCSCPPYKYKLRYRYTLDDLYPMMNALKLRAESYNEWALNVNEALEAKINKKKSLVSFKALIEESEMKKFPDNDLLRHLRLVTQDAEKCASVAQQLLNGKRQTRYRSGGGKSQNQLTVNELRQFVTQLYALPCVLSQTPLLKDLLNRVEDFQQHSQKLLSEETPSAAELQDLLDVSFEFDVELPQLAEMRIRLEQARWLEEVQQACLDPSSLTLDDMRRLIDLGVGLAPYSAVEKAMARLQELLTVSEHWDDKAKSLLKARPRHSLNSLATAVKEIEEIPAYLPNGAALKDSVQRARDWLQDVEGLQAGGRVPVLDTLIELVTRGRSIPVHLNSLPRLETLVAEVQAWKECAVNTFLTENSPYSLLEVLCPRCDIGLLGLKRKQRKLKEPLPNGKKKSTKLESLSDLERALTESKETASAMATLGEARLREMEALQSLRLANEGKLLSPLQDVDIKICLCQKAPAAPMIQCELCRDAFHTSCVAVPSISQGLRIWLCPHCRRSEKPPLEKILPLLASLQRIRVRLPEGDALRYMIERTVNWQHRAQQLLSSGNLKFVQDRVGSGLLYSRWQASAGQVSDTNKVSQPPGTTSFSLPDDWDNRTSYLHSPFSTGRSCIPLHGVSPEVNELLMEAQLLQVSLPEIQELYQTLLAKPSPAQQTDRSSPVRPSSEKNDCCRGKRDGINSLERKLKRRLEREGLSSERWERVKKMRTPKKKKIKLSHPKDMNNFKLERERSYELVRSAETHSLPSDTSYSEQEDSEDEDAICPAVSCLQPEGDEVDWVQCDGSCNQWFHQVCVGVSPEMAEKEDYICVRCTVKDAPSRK
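qHTS format, multiple compound concentrations. Buffer 50 mM HEPES pH 7.5/0.01% Tween-20; 200 nM KDM5BΔAP final; 10 min compound preincubation; substrate-mix levels 12.5 µM peptide, 25 µM α-KG, 0.25 mM NAD⁺; 30 min RT; ΔRFU.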
IP6K1 inhibitor: IP6K1 kinase inhibition. IP6K1 kinase, ADP-Glo luminescence, 2 h; hits give low values. AID 1645851. activity change, % (series mostly up to about 58 µM). hit rate 0.81% among 140,000. Q92551; in the data active = activity change below about -25%; also: % is scaled to controls: 0 for no effect and ±100 for the full control effect
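ADP-Glo luminescence measures ADP made by human IP6K1 during a 2 h RT reaction with ATP/IP6 (mix at 1.3 mM/130 uM); top library doses 57.5 and 19.1 uM final.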
SNCA expr inhib: inhibitors of alpha-synuclein (SNCA) gene expression | HEK-293 SNCA-luciferase knock-in, luminescence, 24 h | Potency, µM (highest dose often 57.2 µM), for inactives: at the highest dose activity change, negative = inhibition, usual class: inhibitors | hit rate 0.17% among 140,000 | AID 1671194;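 also: potency is read from the fitted curve at half-maximal effect; plate controls were DMSO cells for no effect and cell-free wells for full effect; nearly all actives have a fitted effect of over 45% in size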
Active calls of the source: *; i = inactive; u = inconclusive; x = not tested or not shown; [ ] = another dose, or the depositor's remark. Unless noted, calls follow the shape of the dose curve; as a rule, active = well fitted curve in the direction sought with a large enough effect; inconclusive = small, poorly fitted or top-dose-only effect, or another doubt; inactive = no such curve, though single readings can be large; an effect the other way counts as inactive or inconclusive.

SMILES	SNCA viab count	KDM5B inh	IP6K1 inhibitor	SNCA expr inhib
CN1CCCC1CCNc1nccc(-c2cnn(-c3ccc(F)cc3)c2)n1 (stereo not drawn)	3%	28µM*	5	10%
CCCCc1ccc(NC(=O)CN2C(=O)NC(c3ccc(Cl)cc3)C3=C2COC3=O)cc1 (stereo not drawn)	u	i	5	13µM*
O=C(NCc1nnc2ccc(-c3ccccc3)nn12)c1ccc(F)c(F)c1	u	28µM*	-4	u
COc1ccc(-c2ccc3c(n2)CN(CCOc2ccccc2)C(=O)CO3)cc1	4%[87.6 µM]	13µM*	-9	-3%[87.6 µM]
C=CCN(CC=C)Cc1nnc2cc(-c3nc(-c4ccccc4)no3)ccn12	-6%	25µM*	5	65%
CN(CC(=O)Nc1ccccc1Cl)Cc1ncc(-c2ccc(F)cc2)o1	x	i	x	x
COc1ccc(CN2C(=O)[C@@H]3C[C@@H](CN3C3CCCC3)Oc3ccccc32)cc1	-13%[87.6 µM]	u	0	0%[87.6 µM]
CCN1CCN(c2cc(C)c3cc(NC(=O)c4cccc(C(F)(F)F)c4)ccc3n2)CC1	2%	i	9	1%
CC(C)c1cc(C(=O)NC2CCN(c3ncccc3C#N)CC2)n(C)n1	-18%	22µM*	-5	u
COc1ccc(CN2CCNc3cnc(Nc4cccnc4)cc3C2)cc1O	6%[87.6 µM]	35µM*	-14	-29%[87.6 µM]
COc1ccc(-c2ccnc3nc(-c4ccco4)nn23)c(F)c1	2%	16µM*	-5	54%
Nc1ccccc1OCC(F)(F)F	x	i	x	x
Cc1ccc2c(=O)cc(C(=O)Nc3ccc(S(=O)(=O)N4CCCCC4)cc3)oc2c1C	12%	i	20	-17%
Cc1nn2c(c1-c1ccccc1Oc1ccccc1)N(C(=O)c1ccc(F)cc1)CCC2	-9%[87.6 µM]	i	12	u
Cc1ccc(C2CC2C(=O)N(Cc2ccncc2)C2CC2)s1 (stereo not drawn)	x	i	x	x
CN1CCCCC1C(=O)NCc1cccnc1Oc1cccc(C(F)(F)F)c1 (stereo not drawn)	5%	i	18	-20%
CCN(C(=O)Cn1cccc1-c1nc(-c2ccccc2)no1)c1cccc(C)c1	-8%	u	-3	-25%
COCCCNC(=O)c1cccc2c1CCN2C(=O)Nc1cccc(C)c1	-6%	i	-6	3.5µM*
O=C(Cc1ccc(Cl)cc1)NC1CCN(c2cc(-c3cccs3)[nH]n2)C1 (stereo not drawn)	-12%	8.9µM*	4	-2%
O=C(NCc1nnc2ccc(-c3ccccc3)nn12)c1cccc(Cl)c1	-2%	u	6	u
CC(=O)NC1(C)CCN(Cc2ccccc2-c2ccc3c(ccn3C)c2)C1 (stereo not drawn)	-4%[87.6 µM]	35µM*	-12	9%[87.6 µM]
CCOC(=O)c1ccc2c(c1)[C@@H]1C=CC[C@@H]1[C@H](c1cccc(OC)c1OC)N2	11%	u	-1	75%
CN(CC1CC1)C(=O)c1cc(-c2ccccc2Cl)nc2ccccc12	x	i	x	x
Cc1cccc(-n2nc(C)c(C(=O)N(C)Cc3ccccc3)c2-n2cccc2)c1	x	i	x	x
Cc1ccc(CN2CCC(CNc3cc(C4CC(O)C4)ncn3)CC2)o1 (stereo not drawn)	-2%	i	-5	14%
SMILES	SNCA viab count	KDM5B inh	IP6K1 inhibitor	SNCA expr inhib
COc1ccc(C(=O)NCc2nnc3ccc(-c4ccccc4)nn23)c(C)c1	-13%	u	16	12%
COC(=O)NC1CCCN(Cc2ccc(-c3cccc(OC)c3)cc2)C1 (stereo not drawn)	11%	x	-2	63%
O=C(Nc1ccc(Cl)cc1)N1CCCC(C(=O)N2CCCC(c3nc4ncccc4[nH]3)C2)C1 (stereo not drawn)	-1%	x	-4	u
O=C(c1cc(-c2ccccc2F)cc2c1OCCN2Cc1cccnc1)N1CCC1	-15%[87.6 µM]	u	-4	-2%[87.6 µM]
O=C(c1ccc2c(c1)OCO2)N1CCC2(CC(c3cccc(C(F)(F)F)c3)=NO2)C1 (stereo not drawn)	-20%	u	8	-14%
c1ccc(-c2noc(-c3ccn4c(CN5CCCCCC5)nnc4c3)n2)cc1	-20%	u	15	36%
CC(C)c1noc(-c2cccn3c(CNC(=O)c4cc(F)ccc4Cl)nnc23)n1	-15%	22µM*	1	5%
Cc1sc(N)nc1-c1ccc(NC(=O)C(C)C)cc1	x	i	x	x
CCn1ccc2c(CN3CCC4(CCCN(CCOC)C4=O)C3)cccc21 (stereo not drawn)	-9%	28µM*	0	9%
O=C(Cc1ccc(F)cc1)NC1CCCN(c2ccnc3ccnn23)C1 (stereo not drawn)	-4%	x	4	-30%
COc1ccc(-c2nc(C3CC3)nc3c2CCN(CC2CC2)CC3)cc1	-13%	u	1	-25%
COc1ccc(-c2cc(N3CCC(NC(=O)c4ccc(F)cc4F)C3)n[nH]2)cc1 (stereo not drawn)	1%	u	6	-19%
Cc1noc(C)c1S(=O)(=O)N1CCCC2(C1)Nc1cccnc1NC2=NC1CCCC1 (stereo not drawn)	-10%	22µM*	0	-8%
CCc1noc(-c2ccn3c(CNC(=O)C4CCCCC4)nnc3c2)n1	2%	28µM*	18	6%
Cc1noc(C)c1-c1cnc(Nc2ccc(Cl)cn2)c2c1CCO2	6%[87.6 µM]	28µM*	-22	47%[87.6 µM]
COc1ccccc1C(=O)N1CCCn2nc(C)c(-c3ccccc3C(C)C)c21	-9%[87.6 µM]	i	24	-3%[87.6 µM]
CCn1cc(S(=O)(=O)NCC2Cn3cccc3CN2Cc2ccccc2)cn1 (stereo not drawn)	6%	28µM*	-5	-3%
COC[C@@H]1CN(c2ncccn2)C[C@H]1C(=O)N1CCc2ccccc21	-18%	u	7	11%
CCOc1ccccc1C(=O)NCc1nnc2cc(-c3nc(C(C)C)no3)ccn12	0%	14µM*	33	5%
CN(C)c1ccc(C(=O)NCC2CCN(c3cc(-c4ccc(F)cc4)[nH]n3)CC2)cc1	-21%	u	5	-14%
COc1ccc(OC)c(S(=O)(=O)N2CCN(C(=O)c3cc4c(s3)CCCCC4)CC2)c1	x	i	x	x
O=C(Nc1cccc(-c2ccc(N3CCOCC3)nn2)c1)Nc1cc(F)ccc1F	u	u	-13	u
Cc1noc(C)c1Cn1cc2c3c(cccc31)[C@H](CC(C)C)N[C@H](C(=O)NCC1CC1)C2	-3%[87.6 µM]	32µM*	-10	-16%[87.6 µM]
O=C(O)c1cc2cn(C3CCCC3)cc2s1	7%	16µM*	1	23%
CC(=O)N1CCC(C(=O)NCc2nnc3ccc(-c4ccc(C)cc4)nn23)CC1	5%	32µM*	-16	-1%
COCC(=O)N[C@@H]1C[C@H](COC)[C@@H](O)[C@H]1O	5%[87.6 µM]	i	0	2%[87.6 µM]
CNC(=O)C1(C)CN(Cc2ccccc2)Cc2ccc(NCC(C)C)nc21 (stereo not drawn)	-25%[87.6 µM]	u	13	-28%[87.6 µM]
O=C(NCc1cnccn1)c1ccc(-c2ncc3cnc(-c4cccc(F)c4)cn23)cc1	-6%[87.6 µM]	35µM*	-8	u
Cc1cn2nc(C(=O)Nc3ccc(Cl)cc3)cc2c(N(C)Cc2ccccc2)n1	3%	28µM*	8	15%
